Reference: the supplement of paper PMC11577813, “Eurasian spruce bark beetle detects lanierone using a highly expressed specialist odorant receptor, present in several functional sensillum types” (BMC Biology, 2024)
± gives the standard deviation of the averaged measurements.

Tested on: lanierone-responsive B-neuron OSN class (ItypOR36)
Test: net action potential response of lanierone B-neuron (blank-subtracted) (spikes/s (Hz)); higher = stronger excitation
Settings: 10 µg on filter paper, neuron: B neuron (small spike amplitude)
Procedure: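 Single sensillum recordings from antennal olfactory sensilla of live adult Ips typographus. Each compound was 10 µg in paraffin oil, delivered as a 0.5 s puff. Net response = spikes in the first 0.5 s of response minus the 0.5 s pre-stimulus count, doubled to give Hz, with blank response subtracted. Values are for the small-spike lanierone-responsive B-neuron (putatively expressing ItypOR36), recorded in sensilla co-housing the A-neuron class; N = 1-4, averaged.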

[1] = co-localized A-neuron class: (4S)-cis-verbenol
[2] = co-localized A-neuron class: (5S,7S)-trans-conophthorin
[3] = co-localized A-neuron class: (+)-isopinocamphone
[4] = co-localized A-neuron class: (+)-trans-4-thujanol
[5] = co-localized A-neuron class: ipsdienol
[6] = co-localized A-neuron class: myrcene
[7] = co-localized A-neuron class: p-cymene

Q: Which “net action potential response” value [1] does the source give for `CC/C=C/CCO` here?
A: The value was 2 ± 4.

Q: And the “net action potential response” value [2]?
A: Its value is -5.33 ± 6.1.

Q: And the “net action potential response” value [3]?
A: Its value is -2 ± 5.3.

Q: What about the “net action potential response” value [4] of the same molecule?
A: Its value is -0.5 ± 6.6.

Q: What about the “net action potential response” value [5] of the same molecule?
A: Its value is 0 ± 4.

Q: What about the “net action potential response” value [6] of the same molecule?
A: The value was -2.

Q: What about the “net action potential response” value [7] of the same molecule?
A: The value was -0.667 ± 3.1.

Q: How did the “net action potential response” value [1] turn out when `CCCCCCO` [1-Hexanol] was run?
A: The value was -0.667 ± 3.1.

Q: What about the “net action potential response” value [2] of the same molecule?
A: The value was 0.5 ± 3.4.

Q: And the “net action potential response” value [3]?
A: The value was -1.33 ± 1.1.

Q: What about the “net action potential response” value [4] of the same molecule?
A: Its value is 0 ± 1.6.

Q: What about the “net action potential response” value [5] of the same molecule?
A: The value was 2 ± 2.

Q: And the “net action potential response” value [6]?
A: Its value is -6.

Q: What about the “net action potential response” value [7] of the same molecule?
A: Its value is -2.67 ± 6.1.

Q: What does the source list for `CCCCCC(O)CC` (racemic) [(±)-3-Octanol]?
A: net action potential response [1]: 1.33 ± 7.6; net action potential response [2]: -1 ± 3.5; net action potential response [3]: -3.33 ± 4.2; net action potential response [4]: -4 ± 8.6; net action potential response [5]: -4.67 ± 4.2; net action potential response [6]: -6; net action potential response [7]: -3.33 ± 5.8

Q: What does the source list for `CCC/C=C/CO`?
A: net action potential response [1]: 0.667 ± 6.4; net action potential response [2]: 4.67 ± 3.1; net action potential response [3]: -0.667 ± 6.1; net action potential response [4]: 4 ± 2.8; net action potential response [5]: 2 ± 5.3; net action potential response [6]: 2; net action potential response [7]: 2 ± 2.8

Q: `CCC/C=C/C=O` [(E)-hex-2-enal] was tested. Which “net action potential response” value [1] did it give?
A: The value was -2.67 ± 18.

Q: What about the “net action potential response” value [2] of the same molecule?
A: Its value is 0 ± 2.

Q: And the “net action potential response” value [3]?
A: The value was -2.67 ± 3.1.

Q: And the “net action potential response” value [4]?
A: The value was -1.5 ± 3.4.

Q: And the “net action potential response” value [5]?
A: The value was 0.667 ± 1.1.

Q: And the “net action potential response” value [6]?
A: The value was -6.

Q: And the “net action potential response” value [7]?
A: Its value is -2 ± 8.5.

Q: What does the source list for `CC/C=C\CCO`?
A: net action potential response [1]: 2.67 ± 6.4; net action potential response [2]: -4 ± 6; net action potential response [3]: -4 ± 2; net action potential response [4]: -4.5 ± 3.4; net action potential response [5]: -5.33 ± 5.8; net action potential response [6]: -6; net action potential response [7]: 0
